# Screening results (PubChem)
# A selection: hits, their analogues and other compounds. The true share with any hit is near 11%.
# PNC assembly inh – blocks assembly of the perinucleolar compartment; activity change (PNC), negative = inhibition, % at 10 µM; hit rate 3.1% among 140,000; PC3M PTB-GFP, PNC prevalence imaging, 16 h; stronger effect = lower value;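 active means readout at or below -70, meaning at least 70% loss of cells showing the perinucleolar compartment, a nuclear body marking cancer cells; inconclusive means readout between -30 and a set limit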
#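 Compounds are pinned in duplicate onto adhered PC3M cells stably expressing GFP-tagged PTB and incubated 16 h at 37 C. Cells are then fixed, nuclei stained with Hoechst, and PNC-positive cells counted.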
# ALDH1A1 inh – ALDH1A1 (human) enzyme inhibition; Potency, µM (doses to about 75.3 µM), hits mostly inhibitors; AID 1030; hit rate 7.3% among 220,000; Purified ALDH1A1, NADH fluorescence, propionaldehyde substrate
# IMPase Li inh – cell-permeable IMPase inhibitors with lithium potentiation; CHO-M1 cells, IP1 TR-FRET (IP-One), carbachol + lithium; Potency, µM (doses to about 59.4 µM), actives largely listed as inhibitors; hit rate 0.35% among 210,000; AID 1457; active means well fitted inhibition curve with a large enough effect; inconclusive means small, poorly fitted or top-dose-only effect; inactive means no such curve, though single readings can be large or run the other way;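 further: IP1 builds up when IMPase is blocked and the TR-FRET signal falls; nearly all actives have a fitted effect of over 50% in size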
#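 CHO-M1, 2000 cells/well, 16–30 h culture; cpd + low Li+, 30 min 37C; lysis with d2-IP1/Eu-anti-IP1 Ab, 10 min RT; TR-FRET 665/620 ratio and 620 channel; AC50 via Hill.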
# HPGD inh – HPGD (human) dehydrogenase inhibition; P15428; purified HPGD, NADH fluorescence kinetic, PGE2 substrate; Potency, µM, hits mostly inhibitors; hit rate 4.3% among 150,000
# Target sequence (P15428 whole entry, looked up): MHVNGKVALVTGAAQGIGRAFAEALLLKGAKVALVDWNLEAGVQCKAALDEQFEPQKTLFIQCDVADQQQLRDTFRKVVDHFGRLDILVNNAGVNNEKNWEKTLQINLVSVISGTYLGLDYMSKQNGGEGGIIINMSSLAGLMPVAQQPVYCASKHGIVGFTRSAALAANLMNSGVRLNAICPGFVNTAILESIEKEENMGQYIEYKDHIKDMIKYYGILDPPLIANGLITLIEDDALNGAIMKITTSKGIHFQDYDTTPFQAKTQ
#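 NADH formation kinetics: reaction with 30 uM PGE2 and 1 mM NAD+ (final), 20 nM enzyme, Tris-HCl pH 8 with Tween 20, after 15 min compound preincubation at room temperature. Fluorescence change, last versus first of five reads.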
# IMPase cell inh – membrane-permeable compound that blocks inositol monophosphatase. 120,000 tested, under 10 active. inhibition (IP1 accumulation), % at 46.1 µM. AID 901. CHO-M1 cells, IP1 accumulation, HTRF TR-FRET ratio. P97697; active means well fitted curve in the direction sought with a large enough effect in the signal ratio, not every such curve was filed as active; inconclusive means small, poorly fitted or top-dose-only effect, or a change in a side signal; inactive means no such curve, though single readings can be large or run the other way; the % refers to the signal ratio;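 further: cells stimulated with carbachol in lithium chloride buffer; higher means more IMPase inhibition seen as more IP1 and lower FRET ratio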
# Target sequence (P97697 whole entry, looked up): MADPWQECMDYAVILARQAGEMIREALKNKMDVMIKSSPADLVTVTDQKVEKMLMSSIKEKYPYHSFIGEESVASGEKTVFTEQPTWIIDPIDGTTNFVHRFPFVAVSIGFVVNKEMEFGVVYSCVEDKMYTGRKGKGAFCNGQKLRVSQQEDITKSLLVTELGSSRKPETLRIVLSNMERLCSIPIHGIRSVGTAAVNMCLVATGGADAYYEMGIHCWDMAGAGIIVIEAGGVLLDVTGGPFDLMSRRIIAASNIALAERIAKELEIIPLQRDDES
#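 Elevated IP1 in lysates lowers TR-FRET signal (665/620 ratio and 620 channel reported). Cells were CHO-M1, given carbachol (50 uM as added) plus 50mM LiCl, pH 7.4, 30 min, 37C; compounds titrated up to 46 uM; AC50 by Hill equation.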
# Hits are given with their value; - = inactive; ? = inconclusive; . = not tested or not shown; [ ] = another dose, or the depositor's remark. Unless noted, the call rests on the fitted dose curve; in most records, active means well fitted inhibition curve with a large enough effect (not every such curve was filed as active); inconclusive means small, poorly fitted or top-dose-only effect, or another doubt; inactive means no such curve, though single readings can be large or run the other way.
SMILES,PNC assembly inh,ALDH1A1 inh,IMPase Li inh,HPGD inh,IMPase cell inh
CCCN(CC(=O)Nc1cc(Cl)cc(Cl)c1)CC(=O)Nc1ccc(F)c(F)c1F,-,?,-,-,.
Clc1ccc(OCc2nnc(-c3ccccc3Br)o2)cc1,-,-,-,-,-
COC(=O)c1ccc2c(c1)SC1=C(CCCC1=O)N2,-,-,-,40µM,-
Cn1c(=O)[nH]c(=O)c2c1nc1n(CCO)c(-c3ccccc3)cn21,.,.,.,.,-
COC(=O)c1[nH]c2cccc(OC)c2c1NC(=O)C(C)N1CCC(C)CC1 (centres undefined),-,?,-,?,-
CCn1c(CNc2ccc(OC)cc2)nnc1SCC(=O)Nc1ccc(F)cc1,-,-,-,-,-
C[N+](C)(C)CCN[N@@+]1(C)CCCc2ccccc21,.,-[13.5 µM],-,?,.
C=C1C2CC[C@]3(CCC4[C@@]5(C)CCC[C@@]4(CN(CCO)C5)[C@@H]3C2)[C@@H]1O (some centres undefined),.,-,-,-,.
O=C(Nc1ccc2snnc2c1)N1CCOCC1,-,-,-,-,-
O=C(c1cnn(-c2nc3ccccc3s2)c1)c1ccccc1O,-,-,-,?,-
COc1ccccc1/C=C/C1C(C(=O)OCC(C)C)=C(C)N=C2SCCC(=O)N21 (centres undefined),.,22µM,-,.,.
COc1ccc(NC(=S)Nc2ccccc2)c(OC)c1,.,?,-,.,.
COC(=O)C/C=C/[C@@H](C)[C@H](NC(=O)OCC(Cl)(Cl)Cl)c1ccc2ccccc2c1,.,-,-,-,.
O=C(c1ccco1)N1CCN(C(=O)C(Sc2ccccc2)c2ccccc2)CC1 (centres undefined),?,14µM,-,-,-
C[C@@](N)(Cc1ccc(O)c(O)c1)C(=O)O,.,-,-,?,-
Cc1onc(NC(=O)CSCC(=O)O)c1Br,.,-,.,.,.
O=C(CCNc1ccc(F)cc1)c1cccc([N+](=O)[O-])c1,-,0.22µM,-,-,-
CC(=O)c1ccc(-n2c(-c3cc(-c4ccco4)[nH]n3)n[nH]c2=S)cc1,-,-,-,5.6µM,-
CCn1c(SCc2nc3sc(C(=O)O)c(C)c3c(=O)[nH]2)nc2ccccc21,-,?,-,16µM,?
CCC(=O)N1CCc2cc(S(=O)(=O)NCCC(=O)N3CCc4ccccc4C3)ccc21,-,18µM,-,-,-
C[C@H]1Cc2c(COc3ccccc3)nc3c(c2CO1)CN(C(=O)c1cc(I)ccc1F)CC3,.,-[13.5 µM],-,-,.
CC(C)(C)OC(=O)N[C@@H](Cc1ccccc1)c1nnc(S(=O)(=O)Cc2ccccc2)o1,-,?,-,3.5µM,-
O=C(Cc1nc(-c2ccc([N+](=O)[O-])cc2)cs1)Nc1ccccc1,-100,8.9µM,-,-,-
CNC(=O)COc1ccc(NC(=O)CCn2nc(-c3ccc(C)cc3)c3ccccc3c2=O)cc1,.,.,.,.,-
COc1ccccc1CNC(=O)CSc1nc(N)c(C#N)c(-c2cccs2)c1C#N,-,-,3.5µM,?,-
SMILES,PNC assembly inh,ALDH1A1 inh,IMPase Li inh,HPGD inh,IMPase cell inh
CCn1c(SCC(=O)N2CCOCC2)nc2c(c1=O)SC(C)C2 (centres undefined),-100.0,-,-,-,-
Clc1cccc(Cl)c1/C=N\Nc1nccs1,?,?,-,7.9µM,-
Cc1ccc(S(=O)(=O)N2CCC(C(=O)OCc3ccc([N+](=O)[O-])cc3)CC2)cc1,-,-,-,-,.
Cc1ccc(N(CC(=O)NCCSCc2ccco2)S(C)(=O)=O)cc1,-,8.9µM,-,-,-
O=c1c(Cl)c(N2CCN(c3ccccc3)CC2)cnn1C12CC3CC(CC(C3)C1)C2,?,10µM,-,-,.
Cc1[nH]c(C)c2c(=O)n(Cc3ccc(Cl)cc3)ncc12,.,-,.,.,.
CC1=Nc2ccccc2N=C(NC(=O)c2ccccc2)C1c1ccccc1 (centres undefined),.,?,-,.,.
CN(C)c1ccc(NC2=C(Cl)C(=O)c3ccccc3C2=O)cc1,-,?,-,14.1µM,.
Cc1ccccc1C(=O)NNC(=S)NC(=O)c1ccccc1,?,14µM,-,-,.
Cc1nnn(C23CC4CC(CC(C(=O)NN)(C4)C2)C3)n1,-114,1.4µM,-,-,.
Cc1ccc(S(=O)(=O)N/N=C\c2cc([N+](=O)[O-])ccc2Cl)cc1,-,?,-,-,-
O=C(CC(Nc1ccc(Cl)cc1)C(=O)O)c1ccccc1 (centres undefined),?,-,-,-,-
CC(c1nnc(SCC(=O)N2CC(=O)Nc3ccccc32)n1Cc1ccccc1)N(C)C (centres undefined),-,-,-,-,-
COc1ccc(OC)c(Nc2ccc(C(=O)O)cc2[N+](=O)[O-])c1,-,-,-,16µM,-
O=C(N/N=C/c1cn(-c2ccccc2)nc1-c1cc2ccccc2o1)c1cccnc1,-106,?,-,?,.
NNC(=O)c1cccc(COc2ccc(Br)cc2)c1,?,0.63µM,-,-,-
Cc1ccc(CSCC(Nc2ccc(C(=O)O)cc2[N+](=O)[O-])C(=O)O)cc1 (centres undefined),-,?,-,-,-
N#CCC(=O)Nc1cc(C(F)(F)F)ccc1N1CCOCC1,.,-,-,.,.
CN(C)CC(=O)c1c(N)n(Cc2ccccc2)c(=O)n(C)c1=O,.,-,-,.,.
COc1ccc(CCNC(=O)c2ccncc2)cc1OC,-,-,-,-,-
CCCCCSc1nc2c(c(=O)[nH]c(=O)n2C)n1C,-,-,-,-,-
CCc1nc(N[C@H](C(=O)O)C(C)C)c2oc3ccccc3c2n1,.,0.794µM,.,.,.
Cc1ccc(S(=O)(=O)Nc2ccc(NC(=O)c3cccnc3)cc2)cc1,.,14.1µM,-,.,.
COc1ccccc1NS(=O)(=O)c1cc(NC(=O)C(C)C)ccc1N1CCCCC1,.,9.46µM,-,.,.
O=C(NC1CCCC1)c1ccc2nc[nH]c2c1,-,-,-,-,-
SMILES,PNC assembly inh,ALDH1A1 inh,IMPase Li inh,HPGD inh,IMPase cell inh
Cn1cnc2cc(NC(=O)c3ccco3)ccc21,?,-,-,-,-
Cc1cc(O)c(C(C)C)cc1N=C1CSC(=O)N1,-,12.6µM,-,31.6µM,-
Cc1ccc(-c2nc3cccnc3o2)cc1NC(=O)COc1ccc(Cl)cc1C,-,-,6.3µM,?,?
CCc1c(C(=O)Nc2ccccc2)c(C)[nH]c(=S)c1C#N,-,3.5µM,?,20µM,-
Cc1occc1C(=O)NC(C)C(C)(C)C (centres undefined),-,-,-,32µM,?
CCN1CCCc2cc(CN(CCN3CCOCC3)C(=S)Nc3ccccc3OC)ccc21,.,?,-,.,.
CCCCC/C=C\C/C=C\C/C=C\CCCCCCC(=O)NC(C)C(=O)O (centres undefined),.,-,-,-,.
CCOC(=O)c1c(NC(=O)/C=C/c2ccc(OCC)cc2)sc2c1CCCC2,.,.,.,.,-
CC(C)n1c(=S)[nH]c2scc(-c3cccs3)c2c1=O,.,13µM,.,.,.
